# Mot1-301 SUMO – yeast Mot1-301 growth rescue at high temperature, primary screen, SUMOylation pathway inhibitor project, S. cerevisiae, ATP luminescence, 38.5C; S. cerevisiae Mot1-301 growth rescue; percent above DMSO median, 100 means doubled; growth rescue, % at 18.8 µM; hit rate 1% among 320,000;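 active = every valid replicate shows activation above 250% relative to neutral control wells; inactive = the rest, any valid replicate at or below 250%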;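 also: OY570 slx delta 5 strain wells were the positive control but not used for scaling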
# CHT block – inhibitors of human choline transporter CHT. B-score at 10 µM. AID 488975, 2010. CHT-expressing cells, membrane potential dye, choline response; active compounds read low. hit rate 0.86% among 310,000;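 active = B-score over 3 SD under the library average, and starting fluorescence ratio not unusually high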;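 also: choline stimulus applied at its EC90 after an EC20 pre-addition; B-score computed on integrated fluorescence ratio after choline addition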
# Target sequence (Q9GZV3 whole entry, looked up): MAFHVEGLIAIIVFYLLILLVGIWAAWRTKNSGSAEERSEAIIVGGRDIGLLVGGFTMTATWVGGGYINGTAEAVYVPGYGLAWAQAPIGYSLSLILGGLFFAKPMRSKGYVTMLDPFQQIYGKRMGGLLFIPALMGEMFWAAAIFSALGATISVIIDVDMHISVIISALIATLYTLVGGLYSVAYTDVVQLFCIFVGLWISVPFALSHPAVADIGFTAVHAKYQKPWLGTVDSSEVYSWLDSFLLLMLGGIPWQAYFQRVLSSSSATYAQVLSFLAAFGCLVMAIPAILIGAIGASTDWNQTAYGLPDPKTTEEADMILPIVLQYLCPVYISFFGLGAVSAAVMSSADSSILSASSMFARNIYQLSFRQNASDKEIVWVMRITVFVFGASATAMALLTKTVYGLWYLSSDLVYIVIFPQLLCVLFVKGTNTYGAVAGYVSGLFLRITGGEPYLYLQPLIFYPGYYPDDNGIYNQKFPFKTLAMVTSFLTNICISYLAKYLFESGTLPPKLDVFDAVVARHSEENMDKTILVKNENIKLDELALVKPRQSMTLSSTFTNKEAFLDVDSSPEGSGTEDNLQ
# Bfl-1 A1 inh – caspase 3/7 activation in MEF A1-2A-BIM cells, primary screen, A1 inhibitor project, cell-based, luminescence, HTS; AID 2462, 2010; hit rate 0.066% among 330,000; Caspase-Glo 3/7 luminescence, 3 h; percent of clofoctol response, vehicle zero; caspase activation, % (test concentration not listed);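 active = over half of replicate activation scores above 10%, or exactly half above 10 with the replicate mean above 10; inconclusive = replicate mean below 10 yet half the replicates above 10; inactive = over half of replicates below 10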
# CHT allo act – CHT positive allosteric modulators, primary screen, cell-based, membrane potential dye, choline EC20. B-score at 10 µM. hit rate 0.49% among 310,000. High affinity choline transporter 1 (Homo sapiens), Q9GZV3. AID 488977, 2010. CHT-expressing cells; active compounds read high; LV-AA mutant CHT in HEK293 cells;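 active = initial fluorescence not abnormally high and integrated response B-score, plate-corrected, over 3 SD above library mean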
# NALP3 yeast inh – NALP3 inflammasome inhibitors in reconstituted yeast, primary screen, luminescence, uHTS. Yeast reconstituted NLRP3/ASC/caspase-1, beta-gal luminescence, 24 h. inhibition, % at 10 µM. hit rate 0.39% among 330,000. AID 2825, 2010;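 active = inhibition of 50% or more; inactive = inhibition below 50%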;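 also: plate controls were induced DMSO wells for no effect and uninduced yeast grown without galactose for full effect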
# NALP1 inh – NALP1 inflammasome inhibitors in reconstituted yeast, colorimetric, S. cerevisiae, triplicate retest. S. cerevisiae NALP1/ASC/caspase-1 growth, X-gal OD620, 72 h. inhibition, % at 10 µM. hit rate 0.61% among 280,000; in the data active = inhibition mostly above about 24%, no sharp cut-off; inactive = mostly below about 32%
# NALP3 confirm – NALP3 inhibitors retested in yeast, confirmation, luminescence, single concentration; shares compounds with NALP3 yeast inh; yeast expressing human NALP3; inhibition, % at 10 µM; hit rate 81% among 1,300; AID 435006, 2010; in the data active = inhibition above about 48%
# Casp1 ASC ctr – CASP1-PYCARD signaling inhibition in yeast, confirmatory test, counterassay for NLRP3 inhibitor program, one-dose; shares compounds with NALP3 yeast inh; inhibition, % at 10 µM; hit rate 66% among 1,000; yeast expressing Caspase-1-ASC, luminescence counter screen
# NALP3 yeast rt – NALP3 inhibitors in yeast, repeat test, confirmation, luminescence, single concentration, retest | shares compounds with NALP3 yeast inh | yeast expressing human NALP3, luminescence read-out | inhibition, % at 10 µM | hit rate 53% among 1,000 | AID 488794, 2010
# The depositor's hits bear a star; i = inactive; ? = inconclusive; . = no result given. Hits are enriched below; roughly 3% of the tested compounds scored in any of these assays. Rule as the data show it, unless noted: active = inhibition above about 50%; inactive = the rest.
SMILES,Mot1-301 SUMO,CHT block,Bfl-1 A1 inh,CHT allo act,NALP3 yeast inh,NALP1 inh,NALP3 confirm,Casp1 ASC ctr,NALP3 yeast rt
C[C@]12CCC(=O)C[C@@H]1CC[C@@H]1[C@@H]2CC[C@]2(C)[C@@H](C(=O)COC(=O)CCC(=O)O)CC[C@@H]12,25,i,-1,i,54*,29,77*,51*,47
O=C(Nc1ccc(F)c(Cl)c1)c1ccccc1,9,i,-9,i,61*,.,82*,70*,63*
O=C(Nc1cccc(Cl)c1)c1cc(N=Nc2ccc([N+](=O)[O-])cc2Cl)ccc1O,-26,i,1,i,57*,-8,86*,42,56*
CC1CCN(c2ncnc3c2cnn3-c2ccccc2)CC1,-6,i,-3,i,53*,20,60*,47,38
Cn1c(N2CCCC2)nc2c1c(=O)n(Cc1ccc(Cl)cc1)c(=O)n2C,-11,i,0,i,74*,20,33,.,.
Cc1cccc(C(=O)NC(=S)NCc2ccccc2)c1,12,i,0,i,13,.,.,.,.
Cc1ccc(CCCNC(=O)C2CCC(=O)N(Cc3cccc(F)c3)C2)cc1 (configuration not stated),7,i,1,i,4,29,.,.,.
CO/N=C(\Cn1ncc(N2CCCC2)c(Br)c1=O)c1ccc(Cl)cc1,-4,i,0,i,77*,38,69*,78*,57*
CC(C)NC(=O)c1c(O)c2ccccc2[nH]c1=O,-8,i,-1,i,54*,10,72*,37,53*
O=C(COC(=O)/C=C/c1ccc([N+](=O)[O-])cc1)NCC1CCCCC1,10,.,1,.,4,.,.,.,.
COc1ccc(C(=O)N2CCN(c3nnnn3-c3ccccc3)CC2)cc1OC,-10,i,0,i,4,-2,.,.,.
CNC(=O)c1c(O)c2cccc3c2n(c1=O)CCC3,3,i,2,i,50*,0,64*,39,48
CCOc1ccc(NC(=O)C(CC(=O)O)Cc2ccc(C)cc2)cc1 (configuration not stated),8,i,-1,i,1,12,.,.,.
CCCCn1c(-c2csc3c2CCCC3)n[nH]c1=S,12,i,1,i,54*,6,66*,65*,55*
CCN1C(=O)c2cccc3cccc1c23,-1,i,0,i,12,10,.,.,.
CCCCCNC(=O)C(=O)C1C(=O)Nc2ccccc21 (configuration not stated),-23,i,0,i,52*,.,71*,43,51*
O=C(COc1ccc2c(-c3ccccc3)cc(=O)oc2c1)Nc1ccc(CCO)cc1,1,i,0,i,7,17,.,.,.
COc1ccc(N(CC(=O)NCc2cccnc2)S(=O)(=O)c2ccccc2)c(OC)c1,134,i,0,i,8,.,.,.,.
CN(C(=O)COC(=O)CCc1c[nH]c2ccccc12)c1ccccc1,5,i,0,i,15,.,.,.,.
Cc1cc(C)c(C(=O)N2CCC(N3CCC(C(=O)NC(C)C)CC3)CC2)o1,2,i,2,i,6,6,.,.,.
Brc1ccc(-c2cn3c(n2)SCC3)cc1,136,i,0,i,59*,15,64*,63*,61*
CCn1c(O)c(C=Nc2ccccc2)sc1=S,-15,i,-1,i,54*,12,58*,56*,60*
Cc1ccc(C(=O)O)cc1NC(=O)Nc1cccc2ccccc12,-6,i,0,i,6,9,.,.,.
C=C(C)[C@@H]1CC[C@]2(C(=O)O)CC[C@]3(C)[C@H](CC[C@@H]4[C@@]5(C)CC[C@H](O)C(C)(C)[C@@H]5CC[C@]43C)[C@@H]12,9,i,-1,i,43,5,.,.,.
CCCc1cc(=O)oc2cc(C)cc(OC(C)C(=O)NCCCN3CCOCC3)c12 (configuration not stated),-5,i,-1,i,2,11,.,.,.
SMILES,Mot1-301 SUMO,CHT block,Bfl-1 A1 inh,CHT allo act,NALP3 yeast inh,NALP1 inh,NALP3 confirm,Casp1 ASC ctr,NALP3 yeast rt
CC(=O)N1N=C(c2ccc3ccccc3c2)OC1(C)C,7,i,-1,i,63*,60*,34,.,.
Cc1cc(Cl)c2oc(C(=O)N(C)Cc3ccon3)c(C)c2c1,-5,i,-4,i,50*,42*,48*,41,47
CCCN(CC(=O)Nc1cc(Cl)ccc1Cl)C(=O)c1ccccc1SCC(=O)N1CCCC1,-4,i,0,i,3,.,.,.,.
COc1ccc(-c2oc3ccccc3c2C#Cc2cncn2C)cc1,-10,.,0,.,2,.,.,.,.
Cc1cc(N2CCCC2)ccc1/C=C1\NC(=S)N(C)C1=O,9,i,-1,i,51*,3,50*,50*,47
Cc1ccc(CCC(=O)Nc2ccccc2C(=O)O)o1,-11,i,-7,i,12,-3,.,.,.
O=c1c2ccccc2nnn1Cc1ccc(Br)cc1,5,i,-1,i,50*,14,66*,57*,58*
O=C(NC1CCCC1)C(c1ccc(O)cc1)N(CC1CCCO1)C(=O)C1COc2ccccc2O1 (configuration not stated),301,i,-1,i,1,8,.,.,.
NCCc1nnc(SCc2ccccc2Cl)o1,-7,i,1,i,73*,-9,73*,70*,72*
Cc1ccc(-n2cccc2/C=C2/C(=N)N3C(=NC2=O)SN=C3S(C)(=O)=O)cc1Cl,-7,i,0,i,.,12,.,.,.
